Measurements reported in PubChem BioAssay (NCATS).
Several values for one entry are separate records, joined by “and”; a condition that tells them apart may be missing. Identical values can stand only once. Inconclusive results are not listed. Entries that show only a call come without a potency. Activity calls are given as the source filed them. Calls follow the shape of the dose curve; as a rule, active = well fitted cell-killing curve with a large enough effect; inconclusive = small, poorly fitted or top-dose-only effect; inactive = no such curve, though single readings can be large or run the other way.

Test: qHTS of pediatric cancer cell lines to identify multiple opportunities for drug repurposing: Primary screen for MG 63 (6-TG R) cells (AID 1347105); also: nearly all actives have a fitted effect of over 50% in size
Conditions: MG 63 (6-TG R) viability, CellTiter-Glo, 48 h; series mostly up to 46 µM
Source text: Drug repurposing or repositioning has been offered as a strategy for drug development in oncology programs. This approach has special potential for childhood cancers and other rare or orphan diseases, where the expected return on new drug development has been a disincentive to pharmaceuticals. […] In this project we exploit the poly-pharmacology of drugs to discover new indications via phenotypic screening of a panel of 19 well-characterized cell lines derived from solid tumors seen in children and adolescents. The goal is to identify approved drugs with previously unrecognized anticancer properties that has the potential to reveal new mechanisms and biological processes involved in carcinogenesis or drug resistance. We employed a titration-based paradigm (quantitative high-throughput screening or qHTS), where all compounds were tested at multiple concentrations for their effect on cell viability. Concentration-response curves (CRCs) were derived directly from the primary screen, and both potency and efficacy values were used to identify compounds with robust bioactivity profiles. We screened the NIH Chemical Genomics Center (NCGC) Pharmaceutical Collection (NPC) and Mechanism Interrogation Plate (MIPE) small molecule collections of approved and investigational compounds against these cell lines; and measured metabolically active cells after 48 hours of compound treatment as a proxy for cell viability. […] Assay Submitter: Nathalia J. Martinez, National Center for Advancing Translational Sciences, National Institutes of Health, Rockville, MD, USA; email: natalia.martinez@nih.gov Shen, M et al. Quantitative high-throughput phenotypic screening of pediatric cancer cell lines identifies multiple opportunities for drug repurposing. Oncotarget 2017 Dec 19;9(4):4758-4772. PMID 29435139.
The cells were obtained from University of North Carolina (UNC), Pediatric Preclinical Testing Program (PPT), and Coriell Institute (CI). qHTS cell viability assay: Cells were assayed in growth media at a density of 500-1,000 cells/well. Five microliters of cells were dispensed into 1,536-well, white, solid-bottom, TC-treated plates (Greiner Bio One) using a multidrop dispenser and incubated at 37 degrees C, 5% CO2, under a humidified atmosphere for 5 hours. Twenty-three nanoliters of compounds and controls (neutral control DMSO or positive control bortezomib at final concentration of 2.3 µM) were subsequently transferred by Kalypsys pintool. For primary screens, the MIPE collection was tested at 11-point dilutions (final concentrations range from 0.78 nM to 46 µM) and the NPC collection at 8-point dilutions (final concentrations range from 0.59 nM to 46 µM). Compounds tested in follow-up screens were assayed at 11-point dilutions. Cells were incubated for 48 hours, followed by addition of 3 µL of CellTiter-Glo (Promega). After a 15 min incubation at room temperature, samples were analyzed for luminescence intensity using a ViewLux High-throughput CCD imager equipped with clear filters.
Potency is read from the fitted curve at half-maximal effect.

Compound	Potency
NC(=O)NN=Cc1ccc([N+](=O)[O-])o1	inactive
CCc1ccc(C=C2SC(=S)NC2=O)cc1	inactive
CC(=O)CCCCn1c(=O)c2c(ncn2C)n(C)c1=O	inactive
CC(C)NCC(O)COc1cccc2[nH]ccc12 (stereo not given)	inactive
O=c1c(-c2ccc(O)cc2)coc2cc(O)ccc12	inactive
Cc1cnc(C(=O)O)c[n+]1[O-]	inactive
Nc1ncnc2c1ncn2[C@@H]1O[C@@H](CO)[C@H](O)[C@H]1O	inactive
O=c1c(-c2ccc(O)cc2)coc2cc(O[C@@H]3O[C@H](CO)[C@H](O)[C@H](O)[C@H]3O)ccc12	inactive
Nc1ncnc2ccccc12	inactive
CO[C@H]1C=CC=C(C)C(=O)NC2=CC(=O)C(NCCN(C)C)=C(C[C@@H](C)C[C@H](OC)[C@@H](O)[C@@H](C)C=C(C)[C@@H]1OC(N)=O)C2=O	18.7 µM (active)
O=C(O)C=Cc1ccc(O)c(O)c1	inactive
O=C(O)CCC1CCC(c2cc(F)ccc2F)(S(=O)(=O)c2ccc(Cl)cc2)CC1 (stereo not given)	9.35 µM (active)
c1cc(-c2sc(-c3ccncc3)c(-c3ccncc3)c2-c2ccncc2)ccn1	inactive
O=C(O)[C@H]1O[C@H](Oc2cc3oc(-c4ccccc4)cc(=O)c3c(O)c2O)[C@H](O)[C@@H](O)[C@H]1O	inactive
O=C(NCCN1CCOCC1)c1ccc(Cl)cc1	inactive
N[C@H](CSC(c1ccccc1)(c1ccccc1)c1ccccc1)C(=O)O	inactive
COc1ccc2cccc(CCNC(C)=O)c2c1	inactive
Cn1cc(C=C2C(=O)Nc3cccnc32)c2ccccc21	inactive
O=C(CCCCCCC(=O)Nc1ccccc1)NO	3.35 µM (active) and 3.72 µM (active)
CC(=NNC(=S)N1CCC1)c1ccccn1	0.0235 µM (active)

Compound	Potency
COc1cc(N2CCC(N3CCN(C)CC3)CC2)ccc1Nc1ncnc(Nc2ccccc2S(=O)(=O)C(C)C)n1	inactive
Cc1ccc([C@@H]2O[C@H](CO)[C@@H](O)[C@H](O)[C@@H]2O)cc1Cc1ccc(-c2ccc(F)cc2)s1	inactive
O=C1NC(=O)C(=Cc2cccc(C(F)(F)F)c2)S1	inactive
CCN(CC)CCNC(=O)c1ccc(N)cc1	inactive
CO[C@H]1C=CO[C@@]2(C)Oc3c(C)c(O)c4c(O)c(c5c(c4c3C2=O)NC2(CCN(CC(C)C)CC2)N=5)=NC(=O)C(C)=CC=C[C@H](C)[C@H](O)[C@@H](C)[C@@H](O)[C@@H](C)[C@H](OC(C)=O)[C@H]1C	inactive
O=c1cc(CN2CCOCC2)occ1OCCCCCSc1ccnc2cc(C(F)(F)F)ccc12	inactive
COc1cccc2c1CCCC2CCCN1CCN(C2CCCCC2)CC1 (stereo not given)	inactive
CC[C@H]1OC(=O)[C@H](C)[C@@H](O[C@H]2C[C@@](C)(OC)[C@@H](O)[C@H](C)O2)[C@H](C)[C@@H](O[C@@H]2O[C@H](C)C[C@H](N(C)C)[C@@H]2O)[C@](C)(O)C[C@@H](C)CN(C)[C@H](C)[C@@H](O)[C@]1(C)O	inactive
C=CCc1ccc(O)c(-c2ccc(O)c(CC=C)c2)c1	18.7 µM (active)
NC(CO)(CO)CCc1ccc(Sc2cccc(OCc3ccccc3)c2)cc1Cl	29.6 µM (active)
CC[C@]1(O)C[C@@H]2CN(CCc3c([nH]c4ccccc34)[C@@](C(=O)OC)(c3cc4c(cc3OC)N(C=O)[C@@H]3C45CCN4CC=C[C@](CC)([C@H]45)[C@@H](OC(C)=O)[C@]3(O)C(=O)OC)C2)C1 (stereo not given in full)	inactive
CC(C)OC(=O)C(C)(C)Oc1ccc(C(=O)c2ccc(Cl)cc2)cc1	inactive
CN(C)C1CCN(C(=O)c2ccc(NC(=O)Nc3nc(N4CCOCC4)nc(N4CCOCC4)n3)cc2)CC1	0.0935 µM (active)
N[C@@]1(C(=O)O)CS(=O)(=O)[C@H]2[C@H](C(=O)O)[C@H]21	inactive
CC(C)[C@H](CO)Nc1nc(Nc2ccc(C(=O)O)c(Cl)c2)c2ncn(C(C)C)c2n1	inactive
CC(=O)Nc1ccc([C@H](C)C(=O)Nc2ncc(C(C)C)s2)cc1	1.87 µM (active)
O=C(NC1CCOCC1)c1ccc(-c2cc(-c3cn[nH]c3-c3ccccn3)ccn2)cc1	inactive
CC(C)(C(=O)NCC(F)(F)C(F)(F)F)C(=O)N[C@@H]1C(=O)Nc2ccccc2-c2ccccc21	inactive
O=C(CCc1ccc(O)cc1)c1c(O)cc(O)cc1O[C@@H]1O[C@H](CO)[C@H](O)[C@H](O)[C@H]1O	inactive
CCCCCCCCCCCC1=C(O)C(=O)C=C(O)C1=O	2.96 µM (active)
